In PubChem BioAssay (NCI) one finds growth data, which are given here for 16 molecules.

Some test systems named below: T-47D breast; BT-549 breast; MDA-MB-435 melanoma; SW-620 colon; MCF7 breast; HCT-116 colon; HCC-2998 colon; KM12 colon.
Common to all, as to assay: NCI-60 one-dose screen, 48 h (100 = growth as untreated, 0 = no growth, -100 = all killed)
Common to all, as to conditions: 10 µM unless noted

Compounds without any hit were thinned out: in the full panel of roughly 83,000, 20% have a hit.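 96-well plates, one dose, 48 hours. Percent growth reported; active if below 10.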 A number with no mark means an inactive call. Activity calls are given as the source filed them.

`COc1cc(/C=N/NC(=O)c2cnn3c2NC(c2ccccc2)C3)ccc1OCc1ccccc1` (centres undefined): the growth with T-47D breast was 8.39% (active); with BT-549 breast it was -6.73% (active); with MDA-MB-435 melanoma, -28.3% (active); in the experiment with SW-620 colon it was -1% (active); in the experiment on MCF7 breast, 0.769% (active); in the experiment on HCT-116 colon it was -15.1% (active). Also, the growth in the experiment on HCC-2998 colon is 32.8%.
As to `Cn1cc(CC2CC(=O)N(c3ccccc3)C2=O)sc1=NC(=O)c1ccccc1` (centres undefined), the growth in the experiment with T-47D breast is 91.1%; with BT-549 breast, 87.2%; in the experiment on MDA-MB-435 melanoma, 101%; in the experiment with SW-620 colon, 94.5%; in the experiment on MCF7 breast, 99.2%; with HCT-116 colon it was 96.9%. Further, the growth in the experiment with HCC-2998 colon was 100%.
`CCCCC[n+]1ccc(SCC(=O)N(C)c2ccc(Oc3ccccc3)cc2)c2ccccc21`: the growth with T-47D breast was 68.5%; in the experiment with BT-549 breast, 130%; in the experiment with MDA-MB-435 melanoma, 98.1%; in the experiment with SW-620 colon, 86.4%; in the experiment on MCF7 breast, 95.7%; with HCT-116 colon it was 92.8%. The growth with HCC-2998 colon was 100%.
As for `CCN(CC)CC[n+]1cc2cc(OC)c(OC)cc2c2ccc3cc4c(cc3c21)OCO4`, the growth in the experiment with T-47D breast is 16.2%; in the experiment with BT-549 breast, -4.72% (active); in the experiment on MDA-MB-435 melanoma it was 24.6%; in the experiment with SW-620 colon, 9.98% (active); in the experiment with MCF7 breast it was 11.5%; in the experiment on HCT-116 colon, -83% (active). Besides, the growth in the experiment with HCC-2998 colon was 18.7%.
On to `CCCCCCNC(=O)Oc1ccc(/C(=C(\C)c2ccccc2)c2ccc(OCCCN(C)C)cc2)cc1`, for which the growth was 46.2% with T-47D breast; 85.4% in the experiment on BT-549 breast; 48.3% in the experiment on MDA-MB-435 melanoma; 92.4% in the experiment on SW-620 colon; 21.3% in the experiment with MCF7 breast; 47.1% in the experiment with HCT-116 colon. For the same molecule, the growth in the experiment with HCC-2998 colon was 86.7%; in the experiment with KM12 colon it was 74.3%.
Turning to `CCOC(=O)c1cc(C(=O)c2cc(OC)cc(OC)c2)n2ccc3ccccc3c12`, the growth in the experiment with T-47D breast was 95%; in the experiment with BT-549 breast, 74.7%; in the experiment with MDA-MB-435 melanoma, 99.5%; in the experiment with SW-620 colon, 102%; with MCF7 breast, 99.2%; in the experiment on HCT-116 colon it was 84%. Besides, the growth with HCC-2998 colon was 108%; in the experiment on KM12 colon it was 100%.
Turning to `CC/C(=C\c1ccc(OC)cc1)C(=O)c1ccc(OC)cc1`, the growth is 85.8% with T-47D breast; 135% in the experiment with BT-549 breast; 73.1% in the experiment on MDA-MB-435 melanoma; 94.2% with SW-620 colon; 107% with MCF7 breast; 90.8% in the experiment on HCT-116 colon. Further, the values for the growth in the experiment with HCC-2998 colon and with KM12 colon were 93.5% and 96.3%, respectively.
Take `c1ccc(-c2c(-c3ccccc3)[n+](Cc3ccc4ccccc4c3)c(-c3cccc4ccccc34)n2Cc2ccc3ccccc3c2)cc1`: the growth in the experiment on T-47D breast is -73.4% (active); in the experiment on BT-549 breast it was -63.7% (active); in the experiment with MDA-MB-435 melanoma, -58.6% (active); in the experiment on SW-620 colon, -66.1% (active); with MCF7 breast it was -15% (active); with HCT-116 colon it was -74.4% (active). Besides, the figures for the growth in the experiment on HCC-2998 colon and with KM12 colon were -74.5% (active) and -77.7% (active), respectively.
As for `O=C(/C=C(O)/C=C/c1ccc(SC(F)(F)F)cc1)/C=C/c1ccc(SC(F)(F)F)cc1`, the growth with T-47D breast is 78%; in the experiment on BT-549 breast, 82.5%; with MDA-MB-435 melanoma, 79.2%; with SW-620 colon, 89.1%; in the experiment on MCF7 breast, 52.1%; in the experiment on HCT-116 colon it was 17.7%. For the same molecule, the growth was 101% in the experiment with HCC-2998 colon and 81.9% in the experiment with KM12 colon.
Consider `COc1ccc(-c2cnc3c(-c4cccc5cnccc45)cnn3c2)cc1`, for which the growth was 22.8% in the experiment with T-47D breast; 50.1% in the experiment on BT-549 breast; 62.9% with MDA-MB-435 melanoma; 60.7% in the experiment on SW-620 colon; 78.7% with MCF7 breast; -15% (active) in the experiment with HCT-116 colon. Besides, the results for the growth in the experiment with HCC-2998 colon and in the experiment on KM12 colon were 99.1% and 63.1%, respectively.
For the molecule `O=S(=O)(NCCNc1nccc(-c2c(-c3cccc(O)c3)nc3occn23)n1)c1ccc(C(F)(F)F)cc1`, the growth with T-47D breast is 79.2%; in the experiment with BT-549 breast, 107%; in the experiment on MDA-MB-435 melanoma it was 45%; in the experiment on SW-620 colon, 126%; in the experiment with MCF7 breast it was 67.2%; with HCT-116 colon it was 90.1%. Moreover, the growth in the experiment with HCC-2998 colon is 132%; with KM12 colon it was 94.4%.
As for `CCOC(=O)C1=C(C)NC(SCc2cc(=O)oc3ccc(F)cc23)=N[C@@H]1c1cccc2ccccc12`, the growth in the experiment with T-47D breast was 82.4%; with BT-549 breast, 102%; in the experiment with MDA-MB-435 melanoma, 99.1%; in the experiment with SW-620 colon, 101%; with MCF7 breast, 84.3%; in the experiment with HCT-116 colon it was 76.9%. Also, the growth is 105% in the experiment with HCC-2998 colon and 97.7% in the experiment on KM12 colon.
Take `Cn1nc(CC#N)c2c(=N)n(N)cnc21`: the growth was 105% in the experiment with T-47D breast; 122% with BT-549 breast; 107% in the experiment on MDA-MB-435 melanoma; 104% in the experiment on SW-620 colon; 100% in the experiment on MCF7 breast; 119% in the experiment on HCT-116 colon. Besides, the figures for the growth with HCC-2998 colon and in the experiment on KM12 colon were 120% and 102%, respectively.
Take `Cc1ccc(-c2csc(NC(=O)CSc3nc(-c4ccccc4)cc(=O)[nH]3)n2)cc1`: the growth in the experiment on T-47D breast is 78.1%; in the experiment with BT-549 breast, 114%; with MDA-MB-435 melanoma, 106%; with SW-620 colon, 96.2%; with MCF7 breast, 82.9%; in the experiment on HCT-116 colon, 98.5%. In addition, the growth is 106% in the experiment on HCC-2998 colon and 94.8% with KM12 colon.
As to `COc1cccc2c1c1nc3cc(C)c(C)cc3nc1n2CCN(C)C`, the growth in the experiment with T-47D breast is 30.1%; in the experiment on BT-549 breast it was 68.8%; in the experiment on MDA-MB-435 melanoma it was 31.3%; in the experiment on SW-620 colon it was 12.6%; in the experiment on MCF7 breast it was 4.64% (active); with HCT-116 colon, 14.4%. The growth in the experiment on HCC-2998 colon was 44.6%; in the experiment with KM12 colon it was 29.2%.
For `CC(C)N1C(=O)/C(=C2\SC(=S)N(C(C)C)C2=O)SC1=S`, the growth is 82.8% with T-47D breast; 98.7% with BT-549 breast; 100% in the experiment with MDA-MB-435 melanoma; 94.9% in the experiment on SW-620 colon; 96.8% in the experiment on MCF7 breast; 95% with HCT-116 colon. Besides, the growth with HCC-2998 colon is 98.3%; in the experiment on KM12 colon it was 99.9%.
